HCMV antiviral = blocks human cytomegalovirus replication. HFF cells, HCMV-luciferase reporter, 72 h; hits give low values. activity change, negative = inhibition, % at 57.5 µM. actives 4.5% (n = 410,000). AID 1259415; in the data active = activity change below about -60%; inconclusive = no clear call, values can overlap the other calls; inactive = above about -39%
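Two-dose cell screen: HFF monolayers treated with compounds and infected with luciferase-expressing HCMV at 1 PFU/cell, 72 h at 37C, then lysed for luciferase measurement.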
Vaccinia mCherry = vaccinia inhibition (mCherry reporter); Vaccinia virus mCherry reporter infection, fluorescence; Potency, µM (highest dose often 36.5 µM), for the others: top-dose activity change, negative = inhibition, most hits filed as inhibitors; actives 0.63% (n = 310,000); AID 720579; calls by dose curve; tested in A549 cells; also: potency is read from the fitted curve at half-maximal effect; nearly all actives have a fitted effect of over 35% in size
VACV Venus inh = vaccinia inhibition (Venus reporter); Vaccinia virus Venus reporter expression, fluorescence; Potency, µM (doses to about 36.5 µM), for the others: at the top dose activity change, negative = inhibition, hits mostly inhibitors; actives 0.46% (n = 330,000); calls by dose curve; tested in A549 cells; also: potency is read from the fitted curve at half-maximal effect; nearly all actives have a fitted effect of over 30% in size
FMDV inh = blocks foot and mouth disease virus | FMDV antiviral cell-based qHTS | Potency, µM (top dose mostly 57.9 µM), for inactives: at the top dose activity change, negative = inhibition, usual class: inhibitors | actives 1.2% (n = 410,000) | AID 1159524; calls by dose curve; tested in HEK293T cells; also: read-out not given here; potency is read from the fitted curve at half-maximal effect; nearly all actives have a fitted effect of over 45% in size
HCV inh = inhibitors of hepatitis C virus infection. Potency, µM (top dose mostly 41.8 µM), for the others: at the top dose activity change, negative = inhibition, actives largely listed as inhibitors. actives 3.4% (n = 340,000). Huh7.5.1 HCVcc-Cre infection, luciferase reporter, 44 h; active = well fitted inhibition curve with a large enough effect; inconclusive = small, poorly fitted or top-dose-only effect, or another doubt; inactive = no such curve, though single readings can be large or run the other way; also: potency is read from the fitted curve at half-maximal effect
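Luciferase read-out (15 sec integration) after a 15 min room-temperature substrate step quantifies HCVcc-Cre infection. Cells, 1,000 per well, had compound added 4 h post-plating, then virus at ~0.5 moi, and were cultured 44 h.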
* = called active by the depositor; i = inactive; ? = inconclusive; / = no result shown; + = active, no number; ! = not confirmed by another sample. Hits are enriched below; roughly 7.3% of the tested compounds scored in any of these assays. % is scaled to controls: 0 for no effect and ±100 for the full control effect.

SMILES	HCMV antiviral	Vaccinia mCherry	VACV Venus inh	FMDV inh	HCV inh
CCC(=O)N1[C@@H]2Cn3c(cccc3=O)[C@H]1[C@@H](C(=O)NC1CCCCC1)[C@@H]2CO	5	/	/	/	/
COc1ccc(-c2nc(CN3CCN(Cc4ccccc4)CC3)c(C)o2)cc1	12	/	/	-14%	-18%
Cc1cc(O)c2c3c(c(=O)oc2c1)CCC(C)C3 (configuration not stated)	?	/	/	-2%	8.9µM*
Cc1ccc2nc(Cl)c3nnnn3c2c1	/	i	-2%	13µM*	?
Oc1ccc(F)c2cccnc12	-28	-6%	-16%	0%	?
CCCCNc1c(-c2ccc(OC)c(SC(C)CC)c2)nc2ccc(Cl)cn12 (configuration not stated)	10	-10%	-14%	-29%	?
COc1cc(NC(=O)COc2ccc(-n3ccnc3)cc2)cc(OC)c1	-87*	-1%	-11%	?	?
Cc1ncc(CN2CCCC(C(=O)c3cccc(OC(C)C)c3)C2)s1 (configuration not stated)	-69*	/	/	?	?
CC(C)(C)NC(=O)C(c1ccccc1)n1c(-c2ccccc2Br)nc2ccccc21 (configuration not stated)	54	/	/	/	/
COC(=O)c1ccccc1NC(=O)/C=N/O	-2	-12%	-4%	6%	?
Oc1ccc(Cc2ccccc2)c2cccnc12	-100*	?	?	-9%	?
CCOC(=O)C1=C(C)NC(SC)=NC1c1ccc(OC)cc1 (configuration not stated)	-13	-17%	-11%	-13%	8%
COc1ccc(-c2cc(C(=O)Nc3c(C)nn(Cc4ccccc4Cl)c3C)no2)cc1OC	-5	/	/	?	8.9µM*
Cc1nc2sc(C(c3cccs3)N3CCN(c4ccccc4)CC3)c(O)n2n1 (configuration not stated)	-70*	-7%	-9%	-14%	22%
Cc1cc(-c2ccc(C)c(S(=O)(=O)NCC3CCN(Cc4cccc(F)c4)CC3)c2)on1	0	/	/	17%	?
Cc1cccc(N2CCN(S(=O)(=O)c3cc(-c4cc(C)no4)ccc3C)CC2C)c1 (configuration not stated)	?	/	/	0%	4µM*
NC(C(=O)O)C(CC(=O)O)c1ccc(Cl)cc1 (configuration not stated)	/	-9%	-11%	-7%	/
COc1ccc(-c2sc(N)nc2-c2ccccc2)cc1	/	0%	-26%	/	/
O=C(COc1ccc(Cl)cc1Cl)Nc1ccc(CN2CCOCC2)cc1	0	/	/	?	?
Cc1oc(-c2cccc3ccccc23)nc1CN1CCN(c2ncnc3ccccc23)CC1	?	-36%	-29%	16µM*	10µM*
CCOC(=O)c1sc2nc(CC(=O)OC)nc(NCCN3CCOCC3)c2c1C	?	i	-10%	-6%	?
Cc1c(N)cc[n+](CC(=O)c2ccccc2)c1C	-76*	-4%	-15%	-12%	8.9µM*
FC(F)(F)c1ccccc1Cc1c(-c2ccco2)nc2c3ccccc3ccn12	33	/	/	/	/
CCC1(O)CC2CN(CCc3c([nH]c4ccccc34)C(C(=O)OC)(c3cc4c(cc3OC)N(C=O)C3C(O)(C(=O)OC)C(OC(C)=O)C5(CC)C=CCN6CCC43C65)C2)C1 (configuration not stated)	-88*	?	?	-1%	0%
CCN1C(=O)/C(=C/C=C2/Sc3ccccc3N2CCO)SC1=S	-11	82%	118%	-19%	16%
SMILES	HCMV antiviral	Vaccinia mCherry	VACV Venus inh	FMDV inh	HCV inh
Cc1ccc(-n2nc(C)cc2NC(=O)COc2cc(C)cc3oc(=O)c4c(c23)CCC4)cc1	7	/	/	-21%	7.1µM*
COc1ccc(CCNc2nc(N3CCOCC3)nc(N3CCOCC3)n2)cc1OC	52	-18%	?	?	?
Cc1ccc(NC(=O)c2oc3ccc(S(=O)(=O)N4CCCCCC4)cc3c2C)c(C)c1	13	-24%	-7%	-25%	/
Cc1ccc(NC(=O)Cn2c3ccc(F)cc3c3nc4n(c(=O)c32)CCS4)cc1F	-72*	i	7%	-16%	-28%
c1ccc2nc(-c3cc4ccccc4s3)ccc2c1	/	36%	-12%	/	/
CN(C)c1ccc(/C=C2\C=Cc3ccccc32)cc1[N+](=O)[O-]	/	i	-7%	/	/
CCOC(=O)c1c(C)[nH]c(C)c1S(=O)(=O)N1CCN(c2cccc(C(F)(F)F)c2)CC1	-101*	-10%	-8%	-16%	/
C=C1C(=O)[C@]23C[C@H]1CCC2[C@@]1(C)C(C[C@@H]3O)[C@](C)(C(=O)OC)CC[C@@H]1OC(C)=O (some centres not stated)	-101*	3.2µM*	1.8µM*	8.9µM*	/
CCC(C)Nc1ccc(NC(C)CC)cc1 (configuration not stated)	/	?	?	?	22µM*
COc1ccc(Nc2cc(Nc3cc(OC)c(OC)c(OC)c3)ncn2)cc1	-90*	-26%	-10%	?	?
O=C(CSCc1ccccc1)N/N=C/c1ccc(OCC(=O)N2CCCCC2)cc1	-68*	i	-14%	?	5%
COc1cc(NC(=O)Cn2cc(C(=O)c3ccc(F)cc3)c(=O)c3ccc(C)nc32)cc(OC)c1	?	-2%	-16%	?	/
Cc1ccc2oc3c(c(=O)c2c1)C(c1ccccc1F)N(CCCN(C)C)C3=O (configuration not stated)	30	-21%	-18%	-8%	/
CCN1C(=S)SC(=O)C1=C1C=C(C)N(CCO)C(C)=C1	-68*	-1%	-17%	/	-16%
CC(C)(C)c1ccc(NC(=O)COc2ccc(-n3ccnc3)cc2)cc1	-86*	/	?	11µM*	5µM*
COc1ccc([N+](=O)[O-])cc1/C=N/Nc1nc(N2CCCCC2)nc(N2CCCCC2)n1	-37	6%	6%	?	20µM*
CCOC(=O)C1CCCN(C(=O)c2ccc(NC(=O)c3nsc4ccccc34)cc2)C1 (configuration not stated)	69	0%	-15%	23%	/
COc1ccc(N=C2C(=Nc3ccc(OC)cc3)N(c3ccc(N(C)C)cc3)C(=S)N2c2ccc(OC)cc2)cc1	15	-5%	-6%	16%	1.1µM*
Cc1ccc(Cl)cc1N1CCN(C(=O)c2ccc(CS(=O)(=O)c3ccc(Br)cc3)o2)CC1	-68*	4%	-11%	?	/
COc1ccc(-c2cnc3c(NC=O)cc(-c4ccc(S(C)(=O)=O)cc4)cn23)cc1OC	18	?	?	-20%	/
COc1ccc(CN2CCN(Cc3ccc(Br)cc3)CC2)c(OC)c1OC	-68*	/	/	?	13µM*
NS(=O)(=O)c1ccc(CCNC(=O)Nc2ccc(Cl)c(Cl)c2)cc1	?	/	/	25µM*	?
Cc1cc(C)c(NC(=O)c2ccc3nc(C(C)C)oc3c2)c(C)c1	-15	-5%	13%	-9%	/
CN(c1ccccc1)S(=O)(=O)c1cccc(NC(=O)CCNC(=O)c2ccc(Cl)cc2)c1	77	-18%	?	32µM*	?
O=c1cc(-c2cc3ccccc3o2)c2cc(O)ccc2o1	/	?	-23%	-4%	?
N/C(Cc1ccc(Cl)cc1)=N\OC(=O)c1ccc2ccccc2c1	10	-12%	-5%	-10%	32µM*
CCN(CC)C(=O)Oc1ccc2oc(=O)cc(-c3cc4cccc(OC)c4o3)c2c1	10	-6%	-14%	-30%	11µM*
